From PubChem BioAssay AID847 (SRMLSC, 2007)
Hit rate of the full screen: of about 41,000 compounds, about 190 (0.46%) were called active.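 How the source made its calls: active means viability at or below the median of all test compounds minus 3 SD, in both replicates if run twice (cut at about 45% in these data); inconclusive means duplicate replicates that disagree with each other; inactive means viability above that cutoff in every replicate.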 This excerpt belongs to a sample that is enriched for actives.

Test: viability loss of SK-BR-3 cells – cell-based, human, 24 h, primary screen (AID 847);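 further: 100% = median untreated cell wells and 0% = median positive control drug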
Conditions: SK-BR-3 viability, CellTiter-Glo ATP luminescence, at 10 µM, stronger effect = lower value
For Cc1ccc(C(=O)CS(C)(=O)=O)cc1, the viability was 90.6% (inactive). With CC(C(=O)O)N1C(=O)c2cccc3cccc1c23 (stereo not given) the viability was 91.2% (inactive). In the case of CCCCn1c(SCC(=O)N2CCC(C(=O)OCC)CC2)nc2cc(S(N)(=O)=O)ccc21, the viability is reported as 89.6% (inactive). For Cc1ccc2cc(C#N)c(SCC(=O)NCC3CCCO3)nc2c1C (stereo not given), the viability was 82.7% (inactive). For O=S(=O)(c1ccccc1)N(CC(O)CN1CCCCC1)c1ccccc1 (stereo not given), the viability was 93% (inactive). With O=C(CCCC(=O)N(CC(=O)NC1CCCC1)Cc1ccccc1Cl)Nc1ccccn1 the viability was 73.7% (inactive). In the case of Cc1nc2nc(COc3ccccc3)[nH]n2c(=O)c1Cc1ccccc1, the viability is reported as 85.2% (inactive). With C=CCNc1nnc(C)c2ccccc12 the viability was 94.2% (inactive). With COc1ccc(S(=O)(=O)N2CCC(C(=O)N3CCOCC3)CC2)cc1OC the viability was 101% (inactive). In the case of COc1ccc(C(=O)N2CCC(C(=O)Nc3cccc(C)c3)CC2)cc1OC, the viability is reported as 106% (inactive). In the case of CC(=O)CSc1nnc(CSc2ncccn2)n1C1CCCCC1, the viability is reported as 77.2% (inactive). For CSCCC(Nc1nc2ccccc2s1)C(=O)O (stereo not given), the viability was 81.1% (inactive). In the case of CCOC(=O)[C@H]1CCC[C@@H](NS(=O)(=O)c2ccc(NC(C)=O)cc2)C1, the viability is reported as 73.8% (inactive). With CN1CCN(C(=O)C2C3C=CC(C3)C2C(=O)O)CC1 (stereo not given) the viability was 109% (inactive). In the case of CCCC(C)n1[nH]c(=O)c2c(C)cc(C)nc21 (stereo not given), the viability is reported as 87% (inactive). With O=C(CSc1nnnn1C1CCCC1)Nc1ccc2c(c1)OCCO2 the viability was 42.5% (active). With O=C(Oc1ccccc1)c1ccc2nccnc2c1 the viability was 80.4% (inactive). In the case of CCS(=O)(=O)NCCc1ccc(OC)c(OC)c1, the viability is reported as 85.1% (inactive). For COc1ccccc1N1CCN(C(=O)c2ccc(S(=O)(=O)N3CCCCC3)cc2)CC1, the viability was 123% (inactive). With c1nc(COc2nsnc2N2CCOCC2)cs1 the viability was 90.4% (inactive). For O=C1CCC(=O)N1CCOP1(=O)COc2ccccc2OC1, the viability was 98.7% (inactive). For COC(=O)COc1ccc2oc(=O)cc(C)c2c1, the viability was 87% (inactive). In the case of CN1CCN(CC(=O)C23CC4CC(CC(C4)C2)C3)CC1, the viability is reported as 122% (inactive). For Cn1c(SCC(=O)Nc2cccc(NC(=O)c3cccs3)c2)nnc1-c1ccncc1, the viability was 91.4% (inactive). With COc1cccc(-c2nc(S(=O)(=O)c3ccccc3)c(N3CCOCC3)o2)c1 the viability was 83.1% (inactive).
